In the library only some 1.9% were active in any assay of this set; here they are far more common.
MCL1-BIM inh = disrupts human MCL1 binding to BIM-BH3 peptide. inhibition, % at 10.9 µM. Q07820. GST-MCL1 / FITC-Bim-BH3 fluorescence polarization. actives 0.68% (n = 320,000);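 active = inhibition above the mean inhibition of all tested compounds plus 3 SD, set per campaign, cut at about 40% in these data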;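 note: higher means more loss of mP so more displacement of Bim peptide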
Bcl-xL primary = Bcl-xL (human) inhibition | Q07817 | GST-Bcl-xL / FITC-Bim BH3 peptide fluorescence polarization | inhibition, % at 10.9 µM | actives 0.7% (n = 320,000) | AID 2129;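 active = inhibition above the mean of all tested compounds plus 3 SD, cutoff set per campaign, cut at about 30% in these data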;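 note: inhibitors lower millipolarization by displacing the labeled peptide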
Target sequence (Q07817 whole entry, looked up): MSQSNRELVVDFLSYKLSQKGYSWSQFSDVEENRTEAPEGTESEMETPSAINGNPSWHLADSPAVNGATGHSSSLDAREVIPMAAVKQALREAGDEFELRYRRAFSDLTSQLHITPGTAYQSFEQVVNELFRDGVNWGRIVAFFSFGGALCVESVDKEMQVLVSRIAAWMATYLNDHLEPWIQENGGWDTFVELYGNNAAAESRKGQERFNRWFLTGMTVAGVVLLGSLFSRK
LANA-H2A inh = blocks KSHV LANA binding to histone H2A/H2B; AID 2629; cell-free LANA-H2A/H2B peptide, fluorescence polarization; inhibition, % (test concentration not listed); Q9QR71; actives 0.6% (n = 320,000); in the data active = inhibition mostly above about 10%, no sharp cut-off; inactive = mostly below about 6.7%
GLD-1 RNA inh = GLD-1-TGE RNA interaction inhibition (C. elegans); Q17339; purified GLD-1 + fluorescein TGE RNA, fluorescence polarization; inhibition, % at 5.96 µM; actives 0.44% (n = 320,000);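 active = percent inhibition above a per-plate cutoff, the plate mean of test compounds plus 3 SD, cut at about 30% in these data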
MEX-5 binding = C. elegans MEX-5 TCR-2 RNA binding activity; actives 0.38% (n = 300,000); activity score (negative = inhibition of binding), % at 10 µM; MEX-5/FITC-TCR2 RNA binding, fluorescence polarization; active compounds read low;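 active = inhibition past about -25% in most replicates, and total fluorescence under double the plate's negative control median, limit read from the data; inconclusive = replicates evenly split on the limit, or fluorescence at least double controls; inactive = too little inhibition in most replicates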
Target sequence (Q9XUB2 whole entry, looked up): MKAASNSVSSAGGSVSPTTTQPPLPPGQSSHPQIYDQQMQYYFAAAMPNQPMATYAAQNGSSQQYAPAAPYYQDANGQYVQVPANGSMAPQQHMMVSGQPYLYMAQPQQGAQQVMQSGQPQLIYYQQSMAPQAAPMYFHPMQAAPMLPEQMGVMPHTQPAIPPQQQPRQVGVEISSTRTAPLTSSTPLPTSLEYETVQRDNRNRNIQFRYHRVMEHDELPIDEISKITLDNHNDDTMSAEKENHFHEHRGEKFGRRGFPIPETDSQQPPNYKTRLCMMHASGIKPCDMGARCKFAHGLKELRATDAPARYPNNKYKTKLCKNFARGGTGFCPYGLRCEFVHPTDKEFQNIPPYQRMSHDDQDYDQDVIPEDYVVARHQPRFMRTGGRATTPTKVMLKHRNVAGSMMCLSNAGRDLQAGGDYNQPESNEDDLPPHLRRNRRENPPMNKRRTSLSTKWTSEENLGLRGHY
CR mimetic SO = caloric restriction mimetics inhibiting age-related superoxide in yeast. actives 0.18% (n = 330,000). superoxide response (% of plate mean), % at 10 µM. S. cerevisiae aged cells, superoxide DHE fluorescence; active compounds read low;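 active = superoxide response under a set limit, about three screen SD below normal, cut at about 65% in these data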;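 note: yeast aged for seven days with compound at 30 °C before DHE staining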
BCLXL inh confirm = counter-screen for MCL1 inhibitors: confirmation of human Bcl-xL inhibitors; shares compounds with MCL1-BIM inh; GST-Bcl-xL / FITC-Bim BH3 peptide FP binding; inhibition, % at 10.9 µM; actives 54% (n = 1,700);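 active = inhibition above a cutoff equal to the mean inhibition of all tested compounds plus 3 SD, cut at about 30% in these data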
MCL1 inh confirm = confirmation of human MCL1 and BIM-BH3 interaction inhibitors | shares compounds with MCL1-BIM inh | GST-MCL1 / FITC-Bim-BH3 fluorescence polarization | inhibition, % at 10.9 µM | actives 61% (n = 1,700);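 active = inhibition above the average of all tested compounds plus 3 SD, cut at about 40% in these data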
Each line names hits and unclear results; the compound was inactive in the other large screens (follow-up assays come after a bar, where shown).

Cn1cc(/C=C2\SC(=O)NC2=S)c2ccccc21	MCL1-BIM inh 59.5, Bcl-xL primary 62.0 | BCLXL inh confirm 74.3 | MCL1 inh confirm 81.9
CC(=O)Nc1ccc(S(=O)(=O)NCCC(=O)NCCCc2ccccc2)cc1	none (no result: MEX-5 binding)
COCCN(C(=O)c1cccc(OC)c1)c1nnc(-c2ccncc2)s1	none
CCOC(=O)C1CCN(C(=O)c2cc3c(=O)n4ccccc4nc3n2C)CC1	MCL1-BIM inh 85.3, Bcl-xL primary 67.3 | BCLXL inh confirm inactive | MCL1 inh confirm inactive
C=CC[C@@H](Cc1ccc(F)cc1)C(=O)OC[C@@H]1CCCN1C(=O)[C@H](CC=C)CC(=O)N(CCO)Cc1ccccc1	none (no result: MCL1-BIM inh, Bcl-xL primary, MEX-5 binding)
COC(=O)[C@]1(C)N[C@H](CN(C)S(=O)(=O)c2ccc(OC(F)(F)F)cc2)[C@@H]2C(=O)N(C)C(=O)[C@@H]21	none (no result: MCL1-BIM inh, Bcl-xL primary, LANA-H2A inh, MEX-5 binding)
O=C(O)C1Sc2[nH]c(=O)sc2C2c3cc(Cl)ccc3OC(=O)C12 (stereo unspecified)	none
CC(C)C[C@H]1C(=O)N2CCC[C@H]2[C@]2(O)O[C@](NC(=O)C3C=C4c5cccc6[nH]c(Br)c(c56)C[C@H]4N(C)C3)(C(C)C)C(=O)N12 (stereo partly specified)	MCL1-BIM inh 114.9, Bcl-xL primary 99.5, GLD-1 RNA inh 92.3 | BCLXL inh confirm inactive | MCL1 inh confirm inactive
CCCCn1c(N)c(N(C)C(=O)c2c(C)nn(-c3ccccc3)c2C)c(=O)[nH]c1=O	none (no result: MCL1-BIM inh, Bcl-xL primary, MEX-5 binding)
CCN(C(=O)c1coc(=O)c(Br)c1)c1ccc2c(c1)OCO2	MCL1-BIM inh 62, Bcl-xL primary 58 | BCLXL inh confirm 110 | MCL1 inh confirm 122
C[C@H](NS(=O)(=O)OCC(Cl)(Cl)Cl)C1CC1c1ccccc1 (stereo partly specified)	MCL1-BIM inh 47.3 | BCLXL inh confirm inactive | MCL1 inh confirm 60.7
CC(=O)N/N=C/c1cc(C(C)(C)C)cc(/C=N/NC(C)=O)c1O	MCL1-BIM inh 89, Bcl-xL primary 94, GLD-1 RNA inh 156 | BCLXL inh confirm 86 | MCL1 inh confirm 115
CN(C)C=Nc1c(Br)cc(Br)c2nonc12	MCL1-BIM inh 69.0, Bcl-xL primary 91.5, MEX-5 binding inconclusive | BCLXL inh confirm 90.2 | MCL1 inh confirm 115.5
CSc1ccccc1-c1nnc(-c2ccc(Cl)c(Cl)c2)o1	MCL1-BIM inh 43.1 | BCLXL inh confirm inactive | MCL1 inh confirm inactive
COc1ccccc1C(=O)Nc1ccc(S(=O)(=O)Nc2cnc3ccccc3n2)cc1	none
CN(CCOC(=O)/C=C/c1ccccc1)C(C)(C)C	none
CC(=O)Nc1ccc(NC(=O)C(C)OC(=O)/C(C#N)=C/c2ccc(N(C)C)cc2)cc1 (stereo unspecified)	MCL1-BIM inh active, Bcl-xL primary active, GLD-1 RNA inh 135.8, MEX-5 binding -25.8 (no result: LANA-H2A inh) | BCLXL inh confirm 165.2 | MCL1 inh confirm 191.0
CCOC(=O)C1Nc2ccc(C(=O)O)cc2C2C=CCC12 (stereo unspecified)	MCL1-BIM inh 89.1, Bcl-xL primary 36.8 | BCLXL inh confirm 32.3 | MCL1 inh confirm 48.4
COc1cc2c3nnc(-c4ccc(F)cc4)c-3cn(Cc3cccc(C)c3)c2cc1OC	MCL1-BIM inh 99.3, Bcl-xL primary 96.3, GLD-1 RNA inh 49.5, MEX-5 binding inconclusive | BCLXL inh confirm 84.9 | MCL1 inh confirm 90.1
Cc1cc(C)c2c(c1)NC(C(=O)O)C1CC=CC21 (stereo unspecified)	MCL1-BIM inh 114.7, Bcl-xL primary 69.2, MEX-5 binding -37.6 | BCLXL inh confirm 45.4 | MCL1 inh confirm 91.8
CC12CCC(=O)N1C(C(=O)NNC(=O)c1ccc(F)cc1)CS2 (stereo unspecified)	none
O=C(NNC1=Nc2cccc3cccc1c23)c1ccc(Br)cc1	MCL1-BIM inh 41.5 | BCLXL inh confirm 57.1 | MCL1 inh confirm 80.5
CC(=O)OC[C@]12CC[C@H]3[C@@](C)(CC[C@H]4C(C)(C)CCC[C@]34C)[C@@H]1C[C@H](C1=CC(=O)O[C@@H]1OC(C)=O)O2	none (no result: MCL1-BIM inh, Bcl-xL primary, LANA-H2A inh, MEX-5 binding)
Cc1ccc(S(=O)(=O)N2CCCCC2)cc1C(=O)N(CCc1ccccc1)Cc1ccccc1	none
O=c1cc(O)c2c(=O)n(-c3ccccc3)c3c(c2o1)CCCCCC3	none
COC(=O)c1cc(N2CCN(C)CC2)nc2ccccc12	MCL1-BIM inh 144.1, Bcl-xL primary 138.1, GLD-1 RNA inh 85.3, MEX-5 binding inconclusive | BCLXL inh confirm inactive | MCL1 inh confirm inactive
CCCc1nc(SC2CCCC2)c2c(=O)n(C)c(=O)n(C)c2n1	MCL1-BIM inh active | BCLXL inh confirm inactive | MCL1 inh confirm inactive
CCOC(=O)c1ccc2c(c1)C1C=CCC1C(C(=O)O)N2 (stereo unspecified)	MCL1-BIM inh 113.1, Bcl-xL primary 64.3 (no result: MEX-5 binding) | BCLXL inh confirm 54.5 | MCL1 inh confirm 97.1
NC1=CC(=O)c2cccc3cccc1c23	MCL1-BIM inh active, Bcl-xL primary 175.5, GLD-1 RNA inh 117.8, MEX-5 binding -27.6 | BCLXL inh confirm 155.9 | MCL1 inh confirm 188.3
CC(=O)c1c(C)[nH]c(C(=O)C(C)Sc2nnc(NC3CC3)s2)c1C (stereo unspecified)	none (no result: MEX-5 binding)
CC1(C)CC(NC(=O)c2ccc(-c3ccc([N+](=O)[O-])cc3)o2)CC(C)(C)N1	none
O=C(CCNS(=O)(=O)c1ccccc1)NNC(=O)COc1ccc(Cl)cc1	none (no result: LANA-H2A inh, MEX-5 binding)
O=S(=O)(NC(=S)NC1CCCCC1)c1cccs1	none
CCOC(=O)C1Nc2c(F)cc(C)cc2C2C=CCC12 (stereo unspecified)	none
CCn1cc(C(=O)O)c(=O)c2cnc(N3CCN(C(=S)Nc4ccccc4)CC3)nc21	none
Cc1ccc(S(=O)(=O)N2CCCCC2)cc1NS(=O)(=O)c1ccccc1F	none (no result: MCL1-BIM inh, Bcl-xL primary, MEX-5 binding)
COc1ccc(-c2[nH]ncc2CNC(C)CCn2cccn2)c(F)c1 (stereo unspecified)	none
CNC(=O)c1ccsc1NC(=O)CN1C(=O)CCC1=O	MCL1-BIM inh 154.6, Bcl-xL primary 144.1, GLD-1 RNA inh 147.9 | BCLXL inh confirm inactive | MCL1 inh confirm inactive
C[C@H]1CN([C@@H](C)CO)C(=O)c2cc(NC(=O)C3CCCCC3)ccc2O[C@H]1CN(C)S(=O)(=O)c1ccccc1	none (no result: MCL1-BIM inh, Bcl-xL primary, MEX-5 binding)
COc1ccc(NC(=O)CN2CCCCC2)c([N+](=O)[O-])c1	none
CC1=C(C)CS(=O)N(c2ccc(S(N)(=O)=O)cc2)C1 (stereo unspecified)	none
c1ccc(CN2CCN(C3=Nc4cccc5cccc3c45)CC2)cc1	none (no result: MCL1-BIM inh, Bcl-xL primary, LANA-H2A inh, GLD-1 RNA inh, CR mimetic SO)
COC(=O)c1cc(O)cc(OC)c1Oc1cc(C)cc(O)c1C(=O)O	MCL1-BIM inh 73 (no result: MEX-5 binding) | BCLXL inh confirm inactive | MCL1 inh confirm 76
Cc1ccc(-n2nc(C)c3c(C)cc(=O)[nH]c32)cc1	none
